The record followed here is PubChem BioAssay AID720700 (The Scripps Research Institute Molecular Screening Center, 2013).

Several values for one entry are separate records, joined by “and”; a condition that tells them apart may be missing. Equal values may be shown once. Hit rate of the full screen: of about 370,000 compounds, about 3,100 (0.84%) were called active. No stated cut-off is given here; in the data, active means inhibition above about 9.5%; inactive means the rest. What follows is part of a selection rich in actives, with near analogues and random picks from the rest.

1-phosphatidylinositol 4,5-bisphosphate phosphodiesterase gamma-1 (Homo sapiens), sequence (P19174 whole entry, looked up): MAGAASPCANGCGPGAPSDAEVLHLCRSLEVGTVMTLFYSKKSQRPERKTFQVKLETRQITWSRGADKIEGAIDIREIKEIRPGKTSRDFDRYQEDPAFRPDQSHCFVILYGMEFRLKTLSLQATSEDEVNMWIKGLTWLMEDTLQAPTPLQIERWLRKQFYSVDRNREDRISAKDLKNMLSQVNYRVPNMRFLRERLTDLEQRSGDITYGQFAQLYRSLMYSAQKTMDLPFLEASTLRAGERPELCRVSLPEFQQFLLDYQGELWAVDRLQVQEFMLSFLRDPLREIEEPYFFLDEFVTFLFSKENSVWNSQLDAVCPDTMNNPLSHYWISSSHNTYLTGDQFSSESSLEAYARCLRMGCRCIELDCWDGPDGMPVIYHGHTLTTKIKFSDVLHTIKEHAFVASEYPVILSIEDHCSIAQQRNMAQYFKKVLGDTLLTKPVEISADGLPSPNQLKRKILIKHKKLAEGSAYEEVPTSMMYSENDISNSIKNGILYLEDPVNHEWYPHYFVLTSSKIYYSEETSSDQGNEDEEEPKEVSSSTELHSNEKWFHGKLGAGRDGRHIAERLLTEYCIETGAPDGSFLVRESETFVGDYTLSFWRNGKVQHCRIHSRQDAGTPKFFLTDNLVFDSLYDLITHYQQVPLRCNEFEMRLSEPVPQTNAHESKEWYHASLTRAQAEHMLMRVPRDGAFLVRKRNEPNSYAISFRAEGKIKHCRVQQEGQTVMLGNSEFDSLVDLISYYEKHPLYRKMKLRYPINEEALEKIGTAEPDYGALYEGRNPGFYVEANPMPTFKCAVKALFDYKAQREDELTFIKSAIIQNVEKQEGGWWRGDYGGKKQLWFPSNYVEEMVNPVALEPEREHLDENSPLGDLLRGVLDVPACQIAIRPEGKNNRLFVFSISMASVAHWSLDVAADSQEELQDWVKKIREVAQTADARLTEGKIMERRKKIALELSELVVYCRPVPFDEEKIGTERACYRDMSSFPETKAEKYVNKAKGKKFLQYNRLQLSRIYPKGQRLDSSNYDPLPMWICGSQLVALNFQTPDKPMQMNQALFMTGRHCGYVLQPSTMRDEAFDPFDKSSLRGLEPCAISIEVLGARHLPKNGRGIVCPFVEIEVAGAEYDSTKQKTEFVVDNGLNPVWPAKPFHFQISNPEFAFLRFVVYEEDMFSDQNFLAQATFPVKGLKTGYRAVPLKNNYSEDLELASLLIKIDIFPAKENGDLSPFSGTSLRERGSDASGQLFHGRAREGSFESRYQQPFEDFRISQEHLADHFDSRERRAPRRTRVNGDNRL

This assay addresses 1-phosphatidylinositol 4,5-bisphosphate phosphodiesterase gamma-1 (Homo sapiens) (UniProt P19174). In words: blockers of human PLCG1 activity – biochemical, fluorescence, purified enzyme, primary screen (AID 720700). To be noted: purified PLC-gamma1, fluorogenic substrate, at 12.2 µM, active compounds read high.
Usually inhibition stands for the change of the read-out against control, counted positive when it falls. As to `COC(=O)C1=C(c2ccc(-c3ccccc3)c(F)c2)C[C@@H]2CC[C@H]1N2C(=O)NCc1ccc(F)cc1`, the inhibition was 11.8% (active).

Consider `CCOC(=O)C(O)(c1ccc(N)c(OC)c1)C(F)(F)F` (stereo not given), for which the inhibition is 0.45% (inactive). For the compound `Oc1ccc2c3c1OC1[C@H](O)CC[C@@]4(O)[C@@H](C2)N(CC2CC2)CC[C@]314` (stereo not given in full), the inhibition was -3.08% (inactive) and -2.01% (inactive). As for `Cc1cc(-c2ccc(N)c(C)c2)ccc1N`, the figure is 2.25% (inactive); as for `COC(=O)C1=C(c2cccc(OCc3ccccc3)c2)C[C@@H]2CC[C@H]1N2C(=O)NCc1ccc(Br)cc1`, 0.93% (inactive). Next, `COC(=O)C1=C(c2ccc(F)cc2OCc2ccccc2)C[C@@H]2CC[C@H]1N2C(=O)NCc1ccc(Cl)cc1`: 4.35% (inactive); `CC(=O)N1CN2CN(C(C)=O)CC(C(=O)c3ccc(Br)cc3)(C2)C1`: 11.9% (active). Next, `CCN(CC)P(=O)(Oc1cccc(C)c1)N(CC)CC`: 7.26% (inactive). On to `O=C(NC1CCCCC1)N1Cc2cc(N3CCCCC3)ccc2-n2nncc2C1`, for which the inhibition was -5.89% (inactive). As for `CN(C)CCN(CC1CCCN(Cc2ccccc2F)C1)C(=O)Cc1ccc(F)c(F)c1` (stereo not given), the figure is 1.2% (inactive).
